Source: PubChem BioAssay (NCATS)
“And” between values parts separate entries of the source, which are not always exact repeats. Identical values can stand only once. Inconclusive results are not listed. Entries that show only a call come without a potency. Unmarked numbers belong to inactive results. The source made the active and inactive calls. The call rests on the fitted dose curve; in most records, active means well fitted inhibition curve with a large enough effect; inconclusive means small, poorly fitted or top-dose-only effect; inactive means flat fitted curve, though single readings scatter.

What was measured:
[1] = test system: GB4; experiment: qHTS profiling for inhibitors of Plasmodium falciparum proliferation (AID 504749); details: P. falciparum in erythrocytes, SYBR Green DNA, 72 h; series mostly up to 28.7 µM
How it was run: (§1)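 Readout was DNA-dye fluorescence from lysed cultures, ex 485/em 535 nm. Parasitized red cells had grown 72 h with compound; data scaled between 0.29 uM artemisinin and DMSO wells and corrected using vehicle-only plates.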

[2] = test system: HB3; experiment: as above; details: P. falciparum in erythrocytes, SYBR Green DNA, 72 h; series mostly up to 28.7 µM
How it was run: as §1

[3] = test system: ICS; experiment: as above; details: P. falciparum in erythrocytes, SYBR Green DNA, 72 h; series mostly up to 28.7 µM
How it was run: as §1

[4] = test system: JCK; experiment: as above; details: P. falciparum in erythrocytes, SYBR Green DNA, 72 h; series mostly up to 28.7 µM
How it was run: as §1

[5] = test system: N140; experiment: as above; details: P. falciparum in erythrocytes, SYBR Green DNA, 72 h; series mostly up to 28.7 µM
How it was run: as §1

[6] = test system: P93_24; experiment: as above; details: P. falciparum in erythrocytes, SYBR Green DNA, 72 h; series mostly up to 28.7 µM
How it was run: as §1

[7] = test system: P94_40; experiment: as above; details: P. falciparum in erythrocytes, SYBR Green DNA, 72 h; series mostly up to 28.7 µM
How it was run: as §1

[8] = test system: PAD; experiment: as above; details: P. falciparum in erythrocytes, SYBR Green DNA, 72 h; series mostly up to 28.7 µM
How it was run: as §1

[9] = test system: PC15; experiment: as above; details: P. falciparum in erythrocytes, SYBR Green DNA, 72 h; series mostly up to 28.7 µM
How it was run: as §1

[10] = test system: PC26; experiment: as above; details: P. falciparum in erythrocytes, SYBR Green DNA, 72 h; series mostly up to 28.7 µM
How it was run: as §1

[11] = test system: PC49; experiment: as above; details: P. falciparum in erythrocytes, SYBR Green DNA, 72 h; series mostly up to 28.7 µM
How it was run: as §1

[12] = test system: SC27B; experiment: as above; details: P. falciparum in erythrocytes, SYBR Green DNA, 72 h; series mostly up to 28.7 µM
How it was run: as §1

[13] = test system: TAB109; experiment: as above; details: P. falciparum in erythrocytes, SYBR Green DNA, 72 h; series mostly up to 28.7 µM
How it was run: as §1

[14] = test system: TAB113; experiment: as above; details: P. falciparum in erythrocytes, SYBR Green DNA, 72 h; series mostly up to 28.7 µM
How it was run: as §1

[15] = test system: TAB165; experiment: as above; details: P. falciparum in erythrocytes, SYBR Green DNA, 72 h; series mostly up to 28.7 µM
How it was run: as §1

[16] = test system: W2; experiment: as above; details: P. falciparum in erythrocytes, SYBR Green DNA, 72 h; series mostly up to 28.7 µM
How it was run: as §1

[17] = test system: CRL-7250; experiment: Cytotoxic Profiling of Annotated Libraries Using Quantitative High-Throughput Screening (AID 1296008); details: Five cell lines viability, CellTiter-Glo ATP luminescence, 48-72 h; max response: hits give low values
How it was run: (§2)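 Cells exposed to compounds for 48 or 72 hr at 37 degrees Celsius. Viability read as ATP-coupled luminescence with CellTiter-Glo after 10 min at room temperature.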

[18] = test system: HEK293; experiment: as above; details: Five cell lines viability, CellTiter-Glo ATP luminescence, 48-72 h; max response: hits give low values
How it was run: as §2

[19] = test system: HaCat; experiment: as above; details: Five cell lines viability, CellTiter-Glo ATP luminescence, 48-72 h; max response: hits give low values
How it was run: as §2

[20] = test system: KB-3-1; experiment: as above; details: Five cell lines viability, CellTiter-Glo ATP luminescence, 48-72 h; max response: hits give low values
How it was run: as §2
Further: nearly all actives have a fitted effect of over 60% in size.
Potency means the concentration at half of the fitted maximal effect.

## NC(=O)NNc1ccccc1
[1]
  Potency: inactive
[2]
  Potency: inactive
[3]
  Potency: inactive
[4]
  Potency: inactive
[5]
  Potency: inactive
[6]
  Potency: inactive
[7]
  Potency: inactive
[8]
  Potency: inactive
[9]
  Potency: inactive
[10]
  Potency: inactive
[11]
  Potency: inactive
[12]
  Potency: inactive
[13]
  Potency: inactive
[14]
  Potency: inactive
[15]
  Potency: inactive
[16]
  Potency: inactive
[17]
  max response: 2.83%
[18]
  max response: 0.574%
[19]
  max response: -7.26%
[20]
  max response: 13.6% and -2.9%

## Oc1cn2c(n1)Nc1ccc(Cl)c(Cl)c1C2
[1]
  Potency: inactive
[2]
  Potency: inactive
[4]
  Potency: inactive
[5]
  Potency: inactive
[6]
  Potency: inactive
[7]
  Potency: inactive
[8]
  Potency: inactive
[9]
  Potency: inactive
[10]
  Potency: inactive
[11]
  Potency: inactive
[12]
  Potency: inactive
[13]
  Potency: inactive
[14]
  Potency: inactive
[15]
  Potency: inactive
[16]
  Potency: inactive
[17]
  outcome: inactive
[18]
  outcome: inactive
[19]
  outcome: inactive
[20]
  max response: -2.96% and -14.6%

## N[C@@H](CSCCCO)C(=O)O
[1]
  Potency: inactive
[2]
  Potency: inactive
[3]
  Potency: inactive
[4]
  Potency: inactive
[5]
  Potency: inactive
[6]
  Potency: inactive
[7]
  Potency: inactive
[8]
  Potency: inactive
[9]
  Potency: inactive
[10]
  Potency: inactive
[11]
  Potency: inactive
[12]
  Potency: inactive
[13]
  Potency: inactive
[14]
  Potency: inactive
[15]
  Potency: inactive
[16]
  Potency: inactive
[17]
  max response: -1.84%
[18]
  outcome: inactive
[19]
  max response: 2.87%
[20]
  max response: -1.02%

## CCN(CC)CCNC(C(=O)OCCC(C)C)c1ccccc1 (stereo not drawn)
[1]
  Potency: 7.57 µM (active)
[2]
  Potency: inactive
[3]
  Potency: 5.62 µM (active)
[4]
  Potency: inactive
[6]
  Potency: 8.91 µM (active)
[8]
  Potency: inactive
[12]
  Potency: inactive
[15]
  Potency: 10 µM (active)
[16]
  Potency: 4.78 µM (active)
[17]
  max response: 1.18%
[18]
  outcome: inactive
[19]
  outcome: inactive
[20]
  max response: 11.9%

## O=S(=O)(O)c1cc(I)c(O)c2ncccc12
[1]
  Potency: inactive
[2]
  Potency: inactive
[4]
  Potency: inactive
[5]
  Potency: inactive
[6]
  Potency: inactive
[7]
  Potency: inactive
[8]
  Potency: inactive
[9]
  Potency: inactive
[10]
  Potency: inactive
[11]
  Potency: inactive
[12]
  Potency: inactive
[13]
  Potency: inactive
[14]
  Potency: inactive
[15]
  Potency: inactive
[16]
  Potency: inactive
[17]
  max response: 1.34%
[18]
  outcome: inactive
[19]
  outcome: inactive
[20]
  max response: -3.56%

## O=C1O[C@H]([C@@H](O)CO)C(O)=C1O
[1]
  Potency: inactive
[2]
  Potency: inactive
[3]
  Potency: inactive
[4]
  Potency: inactive
[5]
  Potency: inactive
[6]
  Potency: inactive
[7]
  Potency: inactive
[8]
  Potency: inactive
[9]
  Potency: inactive
[10]
  Potency: inactive
[11]
  Potency: inactive
[12]
  Potency: inactive
[13]
  Potency: inactive
[14]
  Potency: inactive
[15]
  Potency: inactive
[16]
  Potency: inactive
[17]
  max response: 0.399%
[18]
  outcome: inactive
[19]
  outcome: inactive
[20]
  max response: -6.89% and 6.42%

## Cc1ccc2nc(N)[nH]c(=O)c2c1Sc1ccncc1
[1]
  Potency: 10.7 µM (active)
[4]
  Potency: 12.6 µM (active)
[5]
  Potency: 3.98 µM (active)
[6]
  Potency: 14.1 µM (active)
[7]
  Potency: 12.6 µM (active)
[10]
  Potency: inactive
[13]
  Potency: 7.08 µM (active)
[15]
  Potency: 2 µM (active)
[17]
  max response: -27% and -23.5%
[18]
  Potency: 8.2 µM (active)
[19]
  Potency: 1.33 µM (active) and 2.59 µM (active)
[20]
  max response: -5.1%

## CCCOC(=O)c1ccccc1
[1]
  Potency: inactive
[2]
  Potency: inactive
[3]
  Potency: inactive
[4]
  Potency: inactive
[5]
  Potency: inactive
[6]
  Potency: inactive
[7]
  Potency: inactive
[8]
  Potency: inactive
[9]
  Potency: inactive
[10]
  Potency: inactive
[11]
  Potency: inactive
[12]
  Potency: inactive
[13]
  Potency: inactive
[14]
  Potency: inactive
[15]
  Potency: inactive
[16]
  Potency: inactive
[17]
  max response: -5.05%
[18]
  outcome: inactive
[19]
  outcome: inactive
[20]
  max response: -10.8%

## CC(O)CN(CCN(CC(C)O)CC(C)O)CC(C)O (stereo not drawn)
[1]
  Potency: inactive
[2]
  Potency: inactive
[3]
  Potency: inactive
[4]
  Potency: inactive
[5]
  Potency: inactive
[6]
  Potency: inactive
[7]
  Potency: inactive
[8]
  Potency: inactive
[9]
  Potency: inactive
[10]
  Potency: inactive
[11]
  Potency: inactive
[12]
  Potency: inactive
[13]
  Potency: inactive
[14]
  Potency: inactive
[15]
  Potency: inactive
[16]
  Potency: inactive
[17]
  max response: 4.33%
[18]
  outcome: inactive
[19]
  outcome: inactive
[20]
  max response: -16.3%

## Oc1ccc(C(O)CNCCCCCCNCC(O)c2ccc(O)c(O)c2)cc1O (stereo not drawn)
[1]
  Potency: 13.5 µM (active)
[3]
  Potency: 6.31 µM (active)
[6]
  Potency: 10 µM (active)
[11]
  Potency: inactive
[15]
  Potency: 11.2 µM (active)
[16]
  Potency: 16.9 µM (active)
[17]
  max response: -1.96%
[18]
  outcome: inactive
[19]
  outcome: inactive
[20]
  max response: 1.48%

## O=C1NS(=O)(=O)c2ccccc21
[1]
  Potency: inactive
[2]
  Potency: inactive
[3]
  Potency: inactive
[4]
  Potency: inactive
[5]
  Potency: inactive
[6]
  Potency: inactive
[7]
  Potency: inactive
[8]
  Potency: inactive
[9]
  Potency: inactive
[10]
  Potency: inactive
[11]
  Potency: inactive
[12]
  Potency: inactive
[13]
  Potency: inactive
[14]
  Potency: inactive
[15]
  Potency: inactive
[16]
  Potency: inactive
[17]
  max response: -9.05%
[18]
  outcome: inactive
[19]
  outcome: inactive
[20]
  max response: 20.6%

## [O-][n+]1cccc(CO)c1
[1]
  Potency: inactive
[2]
  Potency: inactive
[3]
  Potency: inactive
[4]
  Potency: inactive
[5]
  Potency: inactive
[6]
  Potency: inactive
[7]
  Potency: inactive
[8]
  Potency: inactive
[9]
  Potency: inactive
[10]
  Potency: inactive
[11]
  Potency: inactive
[12]
  Potency: inactive
[13]
  Potency: inactive
[14]
  Potency: inactive
[15]
  Potency: inactive
[16]
  Potency: inactive
[17]
  max response: -1.91%
[18]
  outcome: inactive
[19]
  outcome: inactive
[20]
  max response: 4.61%

## Nc1ccc(S(=O)(=O)Nc2ccc(Cl)nn2)cc1
[1]
  Potency: inactive
[3]
  Potency: inactive
[4]
  Potency: 0.891 µM (active)
[10]
  Potency: inactive
[15]
  Potency: 1 µM (active)
[16]
  Potency: inactive
[17]
  max response: -2.16%
[18]
  outcome: inactive
[19]
  max response: 0.946%
[20]
  max response: 14.3% and -6.92%

## NC(CSCC(=O)O)C(=O)O (stereo not drawn)
[1]
  Potency: inactive
[2]
  Potency: inactive
[3]
  Potency: inactive
[4]
  Potency: inactive
[5]
  Potency: inactive
[6]
  Potency: inactive
[7]
  Potency: inactive
[8]
  Potency: inactive
[9]
  Potency: inactive
[10]
  Potency: inactive
[11]
  Potency: inactive
[12]
  Potency: inactive
[13]
  Potency: inactive
[14]
  Potency: inactive
[15]
  Potency: inactive
[16]
  Potency: inactive
[17]
  outcome: inactive
[18]
  outcome: inactive
[19]
  outcome: inactive
[20]
  max response: -5.75%

## CCC(=O)c1ccc(O)cc1
[1]
  Potency: inactive
[2]
  Potency: inactive
[3]
  Potency: inactive
[4]
  Potency: inactive
[5]
  Potency: inactive
[6]
  Potency: inactive
[7]
  Potency: inactive
[8]
  Potency: inactive
[9]
  Potency: inactive
[10]
  Potency: inactive
[11]
  Potency: inactive
[12]
  Potency: inactive
[13]
  Potency: inactive
[14]
  Potency: inactive
[15]
  Potency: inactive
[16]
  Potency: inactive
[17]
  max response: 4.24%
[18]
  outcome: inactive
[19]
  outcome: inactive
[20]
  max response: 5.91%
